Where “and” joins values, the source holds several entries; their conditions need not be identical. Equal entries are not always repeated. Records with an inconclusive call do not appear. Some structures have more than one record in an assay (separate samples or runs), and their calls can disagree. Calls of active or inactive are those of the source. Unless noted, calls follow the shape of the dose curve; as a rule, active = well fitted curve in the direction sought with a large enough effect in the repeat runs; inconclusive = weak or mixed curves; inactive = no such curve, though single readings can be large; an effect the other way counts as inactive or inconclusive.
Experiments:
[1] = qHTS assay to identify aromatase inhibitors - cell viability counter screen (AID 743084);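 also: cells stimulated with testosterone during compound exposure; nearly all actives have a fitted effect of over 55% in size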; also: potency is read from the fitted curve at half-maximal effect
[2] = target: Aryl hydrocarbon receptor (Homo sapiens) (UniProt P35869); assay: qHTS assay to identify small molecule that activate the aryl hydrocarbon receptor (AhR) signaling pathway (AID 743085); also: nearly all actives have a fitted effect of over 15% in size; also: potency is read from the fitted curve at half-maximal effect;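 as to activation: HG2L7.5c1 human HepG2 liver cells with stably integrated DRE-driven firefly reporter; series mostly up to about 70 µM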
Aryl hydrocarbon receptor (Homo sapiens), sequence (P35869 whole entry, looked up): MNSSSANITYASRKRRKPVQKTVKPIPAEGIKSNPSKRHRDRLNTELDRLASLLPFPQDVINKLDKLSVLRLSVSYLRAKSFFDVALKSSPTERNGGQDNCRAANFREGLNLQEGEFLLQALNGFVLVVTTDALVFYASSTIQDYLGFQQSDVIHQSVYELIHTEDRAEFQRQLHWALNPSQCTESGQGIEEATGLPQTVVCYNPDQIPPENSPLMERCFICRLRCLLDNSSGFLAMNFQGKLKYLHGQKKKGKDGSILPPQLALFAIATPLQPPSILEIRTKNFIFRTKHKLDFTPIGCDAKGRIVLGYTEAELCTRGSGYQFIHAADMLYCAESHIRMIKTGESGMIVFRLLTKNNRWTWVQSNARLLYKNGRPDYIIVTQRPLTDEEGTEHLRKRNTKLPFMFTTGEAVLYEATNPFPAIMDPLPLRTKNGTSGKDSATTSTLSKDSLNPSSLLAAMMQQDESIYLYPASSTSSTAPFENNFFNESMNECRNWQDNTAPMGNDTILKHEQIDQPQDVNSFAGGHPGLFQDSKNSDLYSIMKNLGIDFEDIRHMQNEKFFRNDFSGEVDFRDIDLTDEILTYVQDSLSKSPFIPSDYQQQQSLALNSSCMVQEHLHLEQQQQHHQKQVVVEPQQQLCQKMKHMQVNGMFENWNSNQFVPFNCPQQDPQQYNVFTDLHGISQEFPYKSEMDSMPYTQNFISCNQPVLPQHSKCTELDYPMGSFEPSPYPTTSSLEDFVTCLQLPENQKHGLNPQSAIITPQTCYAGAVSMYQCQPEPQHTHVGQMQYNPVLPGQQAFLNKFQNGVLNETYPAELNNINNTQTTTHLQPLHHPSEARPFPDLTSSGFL
Summary of the method: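 HepG2 cells stably carrying a 20-DRE firefly luciferase reporter (HG2L7.5c1) treated with compound for 24 hr at 37C. Luciferase read by ONE-Glo luminescence, with CellTiter-Fluor viability read first.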

[3] = qHTS assay to identify small molecule that activate the aryl hydrocarbon receptor (AhR) signaling pathway - cell viability counter screen (AID 743086);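 also: HepG2 liver cells carrying the AhR DRE luciferase reporter; series mostly up to about 70 µM; nearly all actives have a fitted effect of over 45% in size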
Summary of the method: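 HepG2-AhR-luc (HG2L7.5c1) cells, 4000/well, were preincubated 5 h at 37C, exposed to compound in qHTS format for 24 hr at 37C, then given CellTiter-Fluor for 30 min; viability was read as fluorescence in the reporter wells.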

[4] = qHTS assay to identify small molecule antagonists of the peroxisome proliferator-activated receptor gamma (PPARg) signaling pathway - cell viability counter screen (AID 743194); also: nearly all actives have a fitted effect of over 55% in size
Summary of the method: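 PPARg-UAS-bla HEK293H cells were plated, rested 5 h at 37 C, then treated with compounds plus rosiglitazone (50 nM final) for 17 h at 37 C; viability was then read by CellTiter-Glo luminescence after 30 min at room temperature.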

[5] = qHTS assay for small molecule agonists of the antioxidant response element (ARE) signaling pathway (AID 743202; active = well fitted activation curve with a large enough effect in the signal ratio in the repeat runs, not every such curve was filed as active; the % refers to the signal ratio; also: potency is read from the fitted curve at half-maximal effect)
Summary of the method: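 Following a 16 h, 37 C exposure of reporter HepG2 cells (ARE-driven beta-lactamase, 2,000 cells/well) to compounds, FRET substrate was applied for 2 h at room temperature and fluorescence intensity recorded.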

[6] = qHTS assay for small molecule agonists of the antioxidant response element (ARE) signaling pathway - cell viability counter screen (AID 743203; calls by dose curve; also: nearly all actives have a fitted effect of over 55% in size)
Summary of the method: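 Viability counter screen: CellTiter-Glo luminescence, read after 30 min at room temperature, in ARE-bla HepG2 wells. Compound exposure lasted 16 h at 37C/5% CO2, following a 5 h pre-incubation of the cells after plating.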

[7] = qHTS assay to identify small molecule agonists of the peroxisome proliferator-activated receptor delta (PPARd) signaling pathway - cell viability counter screen (AID 743211); also: nearly all actives have a fitted effect of over 55% in size; also: potency is read from the fitted curve at half-maximal effect
Summary of the method: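 PPARd-bla HEK293H cells (3000/well) were pre-incubated 5 h at 37 C, then exposed to compound for 17 h at 37 C. After 2 h with LiveBLAzer substrate, CellTiter-Glo was added to the same wells; luminescence read after 30 min at room temperature.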

[8] = target: Peroxisome proliferator-activated receptor delta (Homo sapiens) (UniProt Q03181); assay: qHTS assay to identify small molecule agonists of the peroxisome proliferator-activated receptor delta (PPARd) signaling pathway (AID 743212; calls by dose curve)
Peroxisome proliferator-activated receptor delta (Homo sapiens), sequence (Q03181 whole entry, looked up): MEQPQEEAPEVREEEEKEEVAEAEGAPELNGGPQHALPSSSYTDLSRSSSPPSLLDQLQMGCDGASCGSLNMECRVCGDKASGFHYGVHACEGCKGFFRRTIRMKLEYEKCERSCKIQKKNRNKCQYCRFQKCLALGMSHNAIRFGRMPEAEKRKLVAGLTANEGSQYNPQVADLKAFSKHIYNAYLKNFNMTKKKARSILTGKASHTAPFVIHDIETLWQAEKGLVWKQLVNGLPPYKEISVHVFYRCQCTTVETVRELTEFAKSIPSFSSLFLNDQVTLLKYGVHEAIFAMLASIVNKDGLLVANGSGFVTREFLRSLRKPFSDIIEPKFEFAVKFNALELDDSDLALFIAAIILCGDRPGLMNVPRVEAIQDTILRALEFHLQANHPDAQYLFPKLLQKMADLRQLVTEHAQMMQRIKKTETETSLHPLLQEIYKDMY
Summary of the method: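 Beta-lactamase reporter read by fluorescence (LiveBLAzer B/G FRET, 2 h, room temperature). Test agents, in DMSO, incubated at 37 C with PPARd-bla HEK293H cells.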

[9] = qHTS assay to identify small molecule antagonists of the peroxisome proliferator-activated receptor delta (PPARd) signaling pathway - cell viability counter screen (AID 743213); also: nearly all actives have a fitted effect of over 50% in size
Summary of the method: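 Cytotoxicity counter screen: CellTiter-Glo luminescence read 30 min after addition, in the same wells as the reporter assay. There, PPARd UAS-bla HEK293H cells (3000/well) were treated 17 h at 37 C with compound and 300 nM L165041.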

[10] = qHTS assay to identify small molecule agonists of the farnesoid-X-receptor (FXR) signaling pathway - cell viability counter screen (AID 743218); also: nearly all actives have a fitted effect of over 45% in size
Summary of the method: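 Viability counter screen in the same wells: CellTiter-Glo luminescence, 30 min room-temperature incubation, measured after the beta-lactamase read. Cells were GeneBLAzer FXR-UAS-bla HEK 293T, compound-treated 16 h at 37C.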

[11] = qHTS assay to identify small molecule antagonists of the farnesoid-X-receptor (FXR) signaling pathway - cell viability counter screen (AID 743221; active = well fitted cell-killing curve with a large enough effect in the repeat runs, not every such curve was filed as active; also: nearly all actives have a fitted effect of over 50% in size)
Summary of the method: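 GeneBLAzer FXR-UAS-bla HEK 293T cells, compound plus chenodeoxycholic acid (50 uM final), 16 h at 37 C. CellTiter-Glo added to the same wells after the beta-lactamase read; luminescence read after 30 min at room temperature as viability.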

[12] = target: Vitamin D3 receptor (Homo sapiens) (UniProt P11473); assay: qHTS assay to identify small molecule agonists of the vitamin D receptor (VDR) signaling pathway (AID 743222; calls by dose curve)
Vitamin D3 receptor (Homo sapiens), sequence (P11473 whole entry, looked up): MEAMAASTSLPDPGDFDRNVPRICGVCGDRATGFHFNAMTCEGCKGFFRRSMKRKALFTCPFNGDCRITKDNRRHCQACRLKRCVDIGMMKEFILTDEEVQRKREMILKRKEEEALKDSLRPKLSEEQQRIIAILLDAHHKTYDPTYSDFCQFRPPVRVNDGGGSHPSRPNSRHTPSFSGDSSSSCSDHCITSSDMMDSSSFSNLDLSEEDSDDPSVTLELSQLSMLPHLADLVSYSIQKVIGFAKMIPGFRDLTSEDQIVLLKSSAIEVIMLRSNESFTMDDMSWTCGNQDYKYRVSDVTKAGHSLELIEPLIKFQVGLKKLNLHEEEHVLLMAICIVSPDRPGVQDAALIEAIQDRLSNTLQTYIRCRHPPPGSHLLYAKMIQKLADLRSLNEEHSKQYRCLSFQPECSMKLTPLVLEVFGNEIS
Summary of the method: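 Agonist mode, beta-lactamase reporter: fluorescence from LiveBLAzer B/G FRET substrate (2 h, room temperature) read after 16 h compound treatment at 37 C of VDR-bla cells, which were pre-incubated 4 h after seeding.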

[13] = qHTS assay for small molecule activators of the heat shock response signaling pathway - cell viability counter screen (AID 743209); also: nearly all actives have a fitted effect of over 50% in size
Summary of the method: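 Cytotoxicity counter screen run in the same wells as the heat-shock bla reporter assay: HeLa HSE-bla cells, 5 h compound exposure at 37 C, viability read by CellTiter-Glo luminescence.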

[14] = qHTS assay for small molecule activators of the heat shock response signaling pathway (AID 743210; active = well fitted activation curve with a large enough effect in the signal ratio in the repeat runs, with a control signal flat, not every such curve was filed as active; the % refers to the signal ratio; also: series mostly up to about 63 µM)
Summary of the method: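 Heat shock element–beta-lactamase HeLa reporter cells; qHTS with compounds for 5 h at 37 C; detection by FRET substrate fluorescence after 2.5 h at RT.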

[15] = target: Peroxisome proliferator-activated receptor delta (Homo sapiens) (UniProt Q03181); assay: qHTS assay to identify small molecule antagonists of the peroxisome proliferator-activated receptor delta (PPARd) signaling pathway (AID 743215; active = well fitted inhibition curve with a large enough effect in the signal ratio in the repeat runs, not every such curve was filed as active; the % refers to the signal ratio;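 also: cells stimulated with agonist L165041 at 300 nM final during compound exposure; series mostly up to about 62 µM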)
Summary of the method: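 Agonist L165041 (300 nM final) added with compound to PPARd-bla HEK293H UAS-bla reporter cells; 17 h incubation at 37 C. Read-out: LiveBLAzer FRET substrate, 2 h at room temperature, fluorescence intensity.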

[16] = target: Vitamin D3 receptor (Homo sapiens) (UniProt P11473); assay: qHTS assay to identify small molecule antagonists of the vitamin D receptor (VDR) signaling pathway (AID 743223; active = well fitted inhibition curve with a large enough effect in the signal ratio in the repeat runs, not every such curve was filed as active; the % refers to the signal ratio)
Summary of the method: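 VDR-bla cells were treated with compound plus 3 nM final 1alpha,25-dihydroxyvitamin D3 for 16 h at 37C. Beta-lactamase reporter read by B/G FRET substrate fluorescence after 2 h at room temperature. qHTS format.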

[17] = target: Bile acid receptor (Homo sapiens) (UniProt Q96RI1); assay: qHTS assay to identify small molecule antagonists of the farnesoid-X-receptor (FXR) signaling pathway (AID 743217; active = well fitted inhibition curve with a large enough effect in the signal ratio in the repeat runs, not every such curve was filed as active; the % refers to the signal ratio)
Bile acid receptor (Homo sapiens), sequence (Q96RI1 whole entry, looked up): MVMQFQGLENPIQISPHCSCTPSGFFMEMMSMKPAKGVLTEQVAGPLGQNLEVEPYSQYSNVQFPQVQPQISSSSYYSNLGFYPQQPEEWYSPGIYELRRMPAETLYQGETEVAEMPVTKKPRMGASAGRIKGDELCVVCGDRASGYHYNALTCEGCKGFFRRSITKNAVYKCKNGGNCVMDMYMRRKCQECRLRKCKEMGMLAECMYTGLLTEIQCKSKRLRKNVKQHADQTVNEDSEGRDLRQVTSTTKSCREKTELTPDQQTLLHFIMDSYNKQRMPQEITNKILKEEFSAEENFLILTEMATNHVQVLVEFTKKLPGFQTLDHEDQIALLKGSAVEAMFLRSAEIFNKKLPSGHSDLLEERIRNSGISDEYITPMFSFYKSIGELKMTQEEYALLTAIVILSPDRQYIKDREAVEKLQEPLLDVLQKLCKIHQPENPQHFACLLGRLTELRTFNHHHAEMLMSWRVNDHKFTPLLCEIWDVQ
Summary of the method: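 Antagonist mode: chenodeoxycholic acid at 50 uM final stimulates a UAS-driven beta-lactamase reporter in HEK 293T FXR-bla cells during 16 h, 37C compound exposure. Read-out is FRET substrate fluorescence after 2 h at room temperature.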

[18] = target: Bile acid receptor (Homo sapiens) (UniProt Q96RI1); assay: qHTS assay to identify small molecule agonists of the farnesoid-X-receptor (FXR) signaling pathway (AID 743220; active = well fitted activation curve with a large enough effect in the signal ratio in the repeat runs, not every such curve was filed as active; the % refers to the signal ratio)
Summary of the method: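 FXR-UAS-bla HEK 293T cells carrying a UAS-driven beta-lactamase reporter were plated for 5 h at 37C/5% CO2, then exposed to DMSO-dissolved Tox21 10K compounds for 16 h at 37C. A LiveBLAzer B/G FRET substrate was loaded for 2 h at room temperature before fluorescence reading.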

[19] = target: Peroxisome proliferator-activated receptor gamma (Homo sapiens) (UniProt P37231); assay: qHTS assay to identify small molecule agonists of the peroxisome proliferator-activated receptor gamma (PPARg) signaling pathway (AID 743094; active = well fitted activation curve with a large enough effect in the signal ratio in the repeat runs, not every such curve was filed as active; the % refers to the signal ratio)
Peroxisome proliferator-activated receptor gamma (Homo sapiens), sequence (P37231 whole entry, looked up): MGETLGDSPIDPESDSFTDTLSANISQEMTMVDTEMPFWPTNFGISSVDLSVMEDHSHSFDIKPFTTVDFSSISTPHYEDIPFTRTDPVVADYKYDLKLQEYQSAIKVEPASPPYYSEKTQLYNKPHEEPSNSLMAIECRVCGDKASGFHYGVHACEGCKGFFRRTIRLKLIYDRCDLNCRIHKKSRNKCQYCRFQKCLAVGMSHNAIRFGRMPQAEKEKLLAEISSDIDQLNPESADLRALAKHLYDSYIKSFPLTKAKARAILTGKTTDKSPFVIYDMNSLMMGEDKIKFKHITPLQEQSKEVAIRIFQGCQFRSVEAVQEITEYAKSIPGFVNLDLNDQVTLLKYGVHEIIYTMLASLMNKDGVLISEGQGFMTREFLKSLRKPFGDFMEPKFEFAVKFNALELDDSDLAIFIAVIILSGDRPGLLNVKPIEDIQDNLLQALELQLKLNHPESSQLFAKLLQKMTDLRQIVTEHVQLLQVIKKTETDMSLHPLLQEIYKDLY
Summary of the method: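 Agonist activity was taken from a beta-lactamase reporter (FRET substrate, 1 h at room temperature) in HEK293H cells carrying a PPARg UAS-bla construct. Compounds in DMSO were incubated 17 h at 37C after a 5 h cell pre-incubation.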

[20] = target: Peroxisome proliferator-activated receptor gamma (Homo sapiens) (UniProt P37231); assay: qHTS assay to identify small molecule antagonists of the peroxisome proliferator-activated receptor gamma (PPARg) signaling pathway (AID 743191; calls by dose curve; also: series mostly up to about 63 µM; nearly all actives have a fitted effect of over 30% in size)
Summary of the method: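 GeneBLAzer PPARg UAS-bla HEK293H cells carrying a UAS-driven beta-lactamase reporter were plated at 3000 cells/well, preincubated 5 h at 37C, then given compound for 17 h at 37C; LiveBLAzer B/G FRET substrate was read after 1 h at room temperature.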

Measured: Potency

CC(C)OC(=O)c1ccccc1
inactive: [1] | [2] | [3] | [4] | [5] | [6] | [7] | [8] | [9] | [10] | [11] | [12]

O=C1CCCCCCCCCCCN1
inactive: [1] | [2] | [3] | [4] | [5] | [6] | [13] | [14] | [7] | [8] | [9] | [15] | [10] | [11] | [12] | [16]

CCCCOCCOCCOCc1cc2c(cc1CCC)OCO2
inactive and 18 µM (active): [2]
inactive: [1] | [3] | [4] | [5] | [6] | [13] | [9] | [17] | [10] | [18]

COC(=O)C1=C(C)NC(C)=C(C(=O)OC)C1c1ccccc1[N+](=O)[O-]
49 µM (active) and inactive: [7]
inactive: [3] | [19] | [20] | [4] | [5] | [14] | [8] | [9] | [15] | [17] | [10] | [18] | [11] | [12] | [16]
inactive and 54.5 µM (active): [1]

CCO/C([O-])=N/c1c[n+](N2CCOCC2)no1
inactive: [1] | [2] | [3] | [4] | [5] | [6] | [14] | [7] | [8] | [9] | [17] | [10] | [18] | [11] | [12] | [16]

CC(C)CNCC(C)C
inactive: [1] | [2] | [3] | [4] | [5] | [6] | [13] | [7] | [8] | [9] | [15] | [17] | [10] | [18] | [11] | [12]

CS(=O)(=O)O
inactive: [1] | [2] | [3] | [4] | [5] | [6] | [13] | [14] | [7] | [17] | [18] | [11] | [12] | [16]

CN1CCN(c2cc3c(cc2F)c(=O)c(C(=O)O)cn3-c2ccc(F)cc2)CC1
inactive: [1] | [2] | [3] | [4] | [5] | [6] | [13] | [14] | [7] | [9] | [17] | [10] | [18] | [11] | [12]

C=CCS(=O)(=O)O
inactive: [1] | [3] | [19] | [20] | [4] | [5] | [6] | [13] | [14] | [7] | [8] | [9] | [15] | [17] | [10] | [18] | [11]

NC(=O)c1ccc(N)cc1
inactive: [1] | [3] | [19] | [20] | [4] | [5] | [6] | [13] | [7] | [9] | [17] | [10] | [18] | [11] | [12] | [16]

c1cnc(N2CCN(Cc3ccc4c(c3)OCO4)CC2)nc1
inactive: [1] | [3] | [19] | [20] | [4] | [5] | [6] | [14] | [7] | [8] | [9] | [15] | [12] | [16]

CN1CC(=O)NC1=N
inactive: [1] | [2] | [3] | [4] | [5] | [13] | [14] | [7] | [8] | [9] | [15] | [17] | [10] | [18] | [12] | [16]

COC(=O)[C@@H](N)Cc1ccc(O)c(O)c1
active: [1] 26.6 µM | [2] 26.6 µM
inactive: [19] | [4] | [6] | [13] | [14] | [7] | [9] | [10]

CC1(C)CO[C@@H](CC(=O)O)CN1
inactive: [1] | [2] | [3] | [4] | [5] | [6] | [13] | [7] | [8] | [11] | [12] | [16]

CC(=O)CC(C)C
inactive: [1] | [3] | [19] | [20] | [4] | [5] | [13] | [7] | [8] | [9] | [15] | [17] | [10] | [18] | [11] | [12] | [16]

COC(=O)c1ccc(C)cc1C1=NC(C)(C(C)C)C(=O)N1 (configuration not stated)
inactive: [1] | [2] | [19] | [20] | [4] | [5] | [13] | [14] | [7] | [8] | [9] | [11] | [12]

CC(C)(c1ccc(O)cc1)c1ccc(O)cc1
active: [2] 32.2 µM | [5] 27 µM and 17.5 µM
inactive: [1] | [3] | [4] | [6] | [13] | [14] | [7] | [8] | [11]

OC1CCCCC1c1ccccc1 (configuration not stated)
inactive: [1] | [2] | [3] | [4] | [5] | [6] | [14] | [7] | [8] | [9] | [15] | [11] | [12] | [16]
